# Results reported in the OligoGym collection.
# Target: CCDC56
# Test: pooled miR-30 sensor sort-seq; sequence = guide strand
# Conditions: shRNA
# Note: reference of the scale not given here.
row,Sequence,sensor-assay potency score (higher = more potent)
1,TTGCCAGAGCTCGGGCTCGGGC,-1.79
2,TCGTCTTCTAGCTCATCTAGGA,-0.614
3,TCGGGTGTCAGCTTCTCCCGAG,-0.206
4,TAAATAGCCAACACCAGGGCCC,0.333
5,ATCTAGGAAACGCTCCTGGGAA,-1.12
6,TGGGAAATCGAGTAGAAGGTGT,0.0738
7,TAGAATCCAGAGGGTCACCAGC,-1.25
8,TTGCTCGGGTGTCAGCTTCTCC,-1.07
9,TCATCTAGGAAACGCTCCTGGG,-1.24
10,TAGCTCATCTAGGAAACGCTCC,-0.33

# Target: CCDC72
# Test: as above
# Conditions: shRNA
row,Sequence,sensor-assay potency score (higher = more potent)
1,TTATTCTTAAATGTACAACAGC,-0.855
2,TTGTTTCTGCTTGAAAGCCTTA,-0.0976
3,TCTTCCTCGTCCATCTCCTTGG,-0.456
4,TTATCTTCCTCGTCCATCTCCT,0.315
5,ATCTTCCTCGTCCATCTCCTTG,-1.81
6,TTCAGTGGCTTCTTCTTGCCAC,0.0626
7,TTCCTCGTCCATCTCCTTGGCC,-0.547
8,TTTGTTTCTGCTTGAAAGCCTT,-0.585
9,TCTGCTTGAAAGCCTTATCTTC,-0.819
10,TTAAATGTACAACAGCTCCAAG,-1.04

# Target: CCDC77
# Test: as above
# Conditions: shRNA
row,Sequence,sensor-assay potency score (higher = more potent)
1,TTTCTTCTTACACTGCACCCTA,-0.0389
2,TTTCGTTTGAGTCTCTAGCGCC,-0.231
3,TTTCTTGTCTTCTAGCTCCCTG,-0.0804
4,TTAATATCTGTCTTAAAGCCTT,-0.792
5,TTTGGTGCTCTCATAGAGCAGT,-0.0472
6,TAATATATTCACTTTGAGCATG,-0.91
7,TTGCAAAATACCTTCTTCCTAA,-0.254
8,TAGCTCTTTGATTTTGTTCTGA,0.252
9,TTATCTTTTTCAAGCATCCATG,-1.19
10,TTCTTGTCTTCTAGCTCCCTGA,-1.06
11,TATGCTGTCCTTCACAAGCTTC,-1.33
12,TTTTTCTCTTGTACTAACTTAT,-0.944

# Target: CCL13
# Test: as above
# Conditions: shRNA
row,Sequence,sensor-assay potency score (higher = more potent)
1,TTACTTAACACATAGTACATTT,-1.04
2,TGCAAGGAGATCTTCTTACTGC,-0.0125
3,TAACACATAGTACATTTTGAAT,-1.62
4,TATAATTCTGGACCCACTTCTC,-0.771
5,TCTGAAGATGACAGCCTTCTGG,-0.807
6,TAAATGTGAAGCAGCAAGTAGA,-1.06
7,TTTCATATAATTCTGGACCCAC,0.0997
8,ATCTTCTTACTGCTAAATGTGA,-1.06
